An excerpt weighted towards active compounds, which were near 2.4% of everything screened.
D2 ag-1 – Beta-Arrestin HTS for Positive Allosteric Modulators of the Human D2 Dopamine Receptor: Agonists; activation, % (test concentration not listed); AID 624465, 2012; D(2) dopamine receptor (Homo sapiens), P14416; DiscoveRx PathHunter D2 beta-arrestin, luminescence, 90 min; 100% = 57 uM dopamine signal; 0.084% of 360,000 active; in the data active = activation above about 40%
Target sequence (P14416 whole entry, looked up): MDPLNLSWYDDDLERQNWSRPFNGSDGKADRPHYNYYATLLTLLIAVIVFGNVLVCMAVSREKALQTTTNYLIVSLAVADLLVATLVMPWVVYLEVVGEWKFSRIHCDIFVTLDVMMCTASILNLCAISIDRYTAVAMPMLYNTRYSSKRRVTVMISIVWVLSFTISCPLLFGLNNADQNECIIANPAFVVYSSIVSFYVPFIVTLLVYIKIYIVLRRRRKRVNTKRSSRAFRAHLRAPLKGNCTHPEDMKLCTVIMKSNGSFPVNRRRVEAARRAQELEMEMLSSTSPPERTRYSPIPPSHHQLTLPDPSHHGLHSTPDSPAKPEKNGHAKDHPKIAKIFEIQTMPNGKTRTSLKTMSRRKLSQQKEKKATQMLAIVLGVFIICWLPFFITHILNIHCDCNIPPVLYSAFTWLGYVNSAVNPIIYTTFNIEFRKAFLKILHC
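Agonist mode: compounds alone added to overnight-plated D2 PathHunter cells for 90 min at 37 C, with 57 uM final dopamine (EC100) defining full response. Beta-arrestin recruitment detected by chemiluminescent reagent, read after 1 h at ambient temperature.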
D2 antag – HTS Assay for Allosteric Antagonists of the Human D2 Dopamine Receptor: Primary Screen for Antagonists | D(2) dopamine receptor (Homo sapiens), P14416 | HEK293 TREx D2 cells, calcium flux, dopamine EC80 | inhibition, % at 10 µM | 2% of 340,000 active; in the data active = inhibition above about 30%; inactive = below that, where a call was filed; note: 0% is about no effect
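Calcium flux kinetic readout in an inducible HEK293 TREx D2 line plated overnight at 30 C. After 180 s compound exposure, an EC80 dopamine challenge follows with another 180 s kinetic read to detect antagonism.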
D2 PAM-1 – Beta-Arrestin HTS for Positive Allosteric Modulators of the Human D2 Dopamine Receptor: Potentiators. D(2) dopamine receptor (Homo sapiens), P14416. DiscoveRx D2 beta-arrestin cells, luminescence, 90 min; 100% = 57 uM dopamine signal. potentiation, % (concentration not given with the values). 0.23% of 360,000 active. AID 624464, 2012; in the data active = potentiation above about 50%
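D2 cells co-treated with compound plus 50 nM dopamine (EC20) for 90 min at 37 deg C to detect potentiation. Beta-arrestin recruitment was read as enzyme-fragment luminescence after 1 h at ambient temperature. Full response was set by 57 uM dopamine.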
D2 ag-2 – HTS Assay for Allosteric Agonists of the Human D2 Dopamine Receptor: Primary Screen for Agonists. D(2) dopamine receptor (Homo sapiens), P14416. HEK293 T-REx D2 cells, calcium flux agonist mode. AID 485358, 2010. activation, % at 2 µM. 0.53% of 340,000 active;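 active = activation over 3 SD above normal in the single-dose calcium agonist read, cut at about 30% in these data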; note: 0% is about no effect
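Agonism scored from kinetic calcium signal (1 read/sec, 180 s) following compound pin transfer, after a 10 s baseline. Cells: HEK293 Trex line expressing inducible D2 receptor coupled to calcium, dye-loaded after overnight culture at 30 C.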
D2 PAM-2 – HTS Assay for Positive Allosteric Modulators of the Human D2 Dopamine Receptor: Primary Screen for Potentiators | HEK293 T-REx D2, calcium flux, EC20 dopamine potentiation | 0.34% of 340,000 active | potentiation, % at 10 µM;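 active = potentiation over 3 SD above the plate norm, cut at about 30% in these data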; note: 0% is about no effect
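Tetracycline-induced HEK293 T-REx cells force-coupled to calcium signalling expressed D2; compounds were pin-added after a 10 s baseline, read kinetically 180 s, then an EC20 dopamine challenge followed with a further 180 s calcium read.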
Active calls of the source: *; x = no result shown.

SMILES | D2 ag-1 | D2 antag | D2 PAM-1 | D2 ag-2 | D2 PAM-2
COc1ccc([N+](=O)[O-])cc1NC(=O)C(C)c1ccccc1 (stereo unspecified) | 0 | 32* | 5 | 0 | -3
COc1cc(/C=N/Nc2nc(C)cc(C)n2)ccc1OC(=O)c1ccco1 | 2 | -2 | -9 | 0 | 9
Cc1cccc(-n2cnc3cc(C(=O)NCc4ccccc4Cl)ccc32)c1 | x | x | x | 1 | -2
CCCCOC(=O)c1ccc(NC(=O)c2cc(-c3ccccc3)on2)cc1 | x | x | x | 2 | 0
COc1cc(C(CCN2CCCC2)c2c(OC)cc(OC)c3ccc(=O)oc23)cc(OC)c1OC (stereo unspecified) | 1 | 33* | -16 | 0 | -1
COc1ccc(Br)cc1/C=N/n1c(COc2ccccc2)n[nH]c1=S | 14 | 6 | -4 | 1 | 8
O=C(OCCc1cc2ccccc2c(=O)o1)c1ccc(F)cc1 | -2 | 3 | -7 | -3 | 7
CCOc1ccc(NC(=O)Cn2cc(C(=O)c3ccc(C)c(C)c3)c(=O)c3cc(F)ccc32)cc1 | x | x | x | 1 | 1
CC1(C)S[C@@H]2[C@H](NC(=O)C(C(=O)O)c3ccccc3)C(=O)N2[C@H]1C(=O)O (stereo partly specified) | -6 | 33* | 5 | 1 | 8
Cc1ccccc1OCC(=O)Nc1nnc(SCc2cc(=O)n3cc(Cl)ccc3n2)s1 | x | x | x | 0 | 6
COc1ccc(C(c2nnnn2C2CCCC2)N2CCC(C)CC2)cc1 (stereo unspecified) | -6 | -4 | -19 | -1 | 30*
CC(C)NCC(O)c1ccc(O)c(O)c1 (stereo unspecified) | -1 | 17 | -2 | 5 | 33*
CCc1cccc(C)c1NC(=O)CSc1nc2c(c(=O)[nH]1)CCC2 | x | x | x | x | 8
O=C(O)c1ccc(Nc2ncnc3ccccc23)cc1 | -1 | 32* | -7 | 3 | 2
CCN(CCC(=O)Nc1cc([N+](=O)[O-])ccc1OC)Cc1ccccc1 | -1 | 79* | -39 | 1 | -25
O=C(CSc1nnnn1Cc1ccccc1)NCCc1ccccc1 | -3 | 32* | 2 | -2 | -1
O=C(Cc1ccccc1)Nc1nnc2n1CCS2 | x | x | x | -1 | 13
Cc1nn(C)c(C(=O)NCc2ccc(Cl)cc2)c1Cl | 2 | 44* | -8 | -1 | -16
Cc1nc2nc(SCC(=O)c3cccc([N+](=O)[O-])c3)[nH]c2cc1Br | 3 | 38* | -24 | 0 | -22
CCOC(=O)CNC(=O)C12CC3CC(C1)CC(c1ccc(C)cc1)(C3)C2 | -5 | 2 | -5 | 0 | 0
COc1cc(/C=C2\SC(=Nc3ccc(Cl)c(C(=O)O)c3)NC2=O)c(Br)c(Br)c1O | -4 | 37* | -1 | 87* | -1
Cc1[nH]n(-c2ccccc2)c(=O)c1/C=N/N(C)c1ccccc1 | 10 | -15 | 74* | -1 | -6
CCc1ccc(NC(=O)CC2C(=O)N(c3ccccc3)C(=O)N2C(C)C)cc1 (stereo unspecified) | x | x | x | 0 | -1
CCCCc1nc(N2CCN(C(=O)c3ccco3)CC2)c(C#N)c2c1CCCC2 | 0 | 31* | -2 | 1 | 2
O=C(COc1ccc(S(=O)(=O)N2CCOCC2)cc1)N1CCN(c2ccccc2)CC1 | -3 | -7 | 2 | 1 | 20
COc1ccc(C2C(C(=O)c3cccs3)=C(O)C(=O)N2c2cccc(C)n2)cc1 (stereo unspecified) | 2 | -2 | -13 | -2 | 14
Cc1ccc2c(c1)N(CC(=O)NCCc1c[nH]c3ccccc13)C(=O)CO2 | -1 | 12 | -2 | 1 | 60*
